For 92 compounds, inhibition results are on record in PubChem BioAssay AID1878 (Sanford-Burnham Center for Chemical Genomics, 2009).

In all, about 1,000 compounds went through this assay and about 200 (20%) were called active. No stated cut-off is given here; in the data, active means inhibition above about 55%; inactive means the rest. Only a sample is shown. Measured potencies and affinities stand elsewhere.

Chain of Dual specificity protein phosphatase 3 (Homo sapiens) (P51452 whole entry, looked up): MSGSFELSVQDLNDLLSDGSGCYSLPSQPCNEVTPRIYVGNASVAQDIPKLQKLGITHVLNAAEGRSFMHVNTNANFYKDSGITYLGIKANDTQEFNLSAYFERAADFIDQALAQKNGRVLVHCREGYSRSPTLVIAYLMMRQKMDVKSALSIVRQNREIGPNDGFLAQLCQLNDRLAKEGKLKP

This test addresses Dual specificity protein phosphatase 3 (Homo sapiens) (UniProt P51452). The experiment in a line: VHR1 phosphatase inhibitors, biochemical (AID 1878). The following applies: recombinant VHR phosphatase, fluorogenic substrate; at 13.3 µM; stronger effect = higher value.
For the compound `Cc1ccccc1NC(=O)CN1C(=O)S/C(=C\c2ccc(-c3cc(C(=O)O)ccc3C)o2)C1=O`, the inhibition was 67.4% (active).

As to `O=S(=O)(Nc1ccc2ccccc2n1)c1ccccc1Cl`, the inhibition was 3.5% (inactive).

`O=C(c1ccccc1)C1CCN(C(=O)c2ccc(Cl)cc2)CC1`: the inhibition was -17.9% (inactive).

`CCOc1cccc(CN2CCCC(N3CCc4ccccc4C3)C2)c1O` (configuration not stated): the inhibition was -11% (inactive).

In the case of `Cc1ccc(NC(=O)C2CCN(C(=O)c3ccco3)CC2)cc1`, the inhibition was -5.8% (inactive).

For `COc1ccc(-c2nnc(Nc3nc4c(OC)cccc4s3)o2)cc1`, the inhibition was 95.5% (active).

Turning to `Cc1ccc2nc(NC(=O)CCCc3nc4ccccc4s3)sc2c1`, the inhibition is -0.6% (inactive).

For `CC(C)(C)NC(=S)N1CCC(C(=O)c2ccc(F)cc2)CC1`, the inhibition was -7.6% (inactive).

`COc1cc2ccccc2cc1C(=O)NC(=S)Nc1cccc(C(=O)O)c1`: the inhibition is 55% (active).

As for `COc1cccc(NC(=O)NCCN2CCCCC2)c1`, the inhibition is -15.8% (inactive).

As for `Cc1ccc(CNCc2ccco2)cc1`, the inhibition is -2.3% (inactive).

As to `CN(C(=O)COC(=O)c1cc(-c2ccco2)nc2ccccc12)C1CCS(=O)(=O)C1` (configuration not stated), the inhibition is 98.4% (active).

Take `COC(=O)c1sccc1NC(=O)Nc1ccc(C)cc1C`: the inhibition was -7.1% (inactive).

With `Cc1nn(CC(=O)NCCCN2CCCCC2C)c(=O)c2cccn12` (configuration not stated), the inhibition was -5.4% (inactive).

As for `CCc1ccc(CN(C)C(=O)c2ccc3c(c2)OCCO3)cc1`, the inhibition is 11.2% (inactive).

For `Cc1ccc(S(=O)(=O)N(C)C)cc1NC(=S)N(C)C1CCN(C)CC1`, the inhibition was -3.6% (inactive).

Regarding `Cc1ccc(CNc2ccc(N3CCOCC3)c(Cl)c2)cc1`, the inhibition is 8% (inactive).

On to `COc1ccc(-c2ccnc3[nH]n(-c4ccccc4)c(=O)c23)cc1`, for which the inhibition is 7.3% (inactive).

Take `COCCCN(CC(=O)Nc1ccc(N2CCOCC2)cc1)S(=O)(=O)c1ccc(Cl)cc1`: the inhibition is -3.7% (inactive).

As for `Cc1ccc2nc(N3CCN(C)CC3)c(C=O)c(=O)n2c1`, the inhibition was 2.4% (inactive).

Take `Nc1ccc(C(=O)N(CCO)CCO)cc1`: the inhibition is 4.4% (inactive).

Regarding `Cc1ccc2nc(/C(C#N)=C/c3ccc(-c4cccc([N+](=O)[O-])c4)o3)[nH]c2c1`, the inhibition is 96.4% (active).

Regarding `Cc1ccc(NC(=O)CCNC(=O)c2ccccc2Cl)nc1`, the inhibition is 1.9% (inactive).

With `CSCC(C)N1CCC(N2CCC(C(=O)NCc3ccccn3)CC2)CC1` (configuration not stated), the inhibition is -9.9% (inactive).

With `O=C(Nc1ccc(Cl)c(Cl)c1)Nc1ccccn1`, the inhibition was 3.2% (inactive).

As for `CCN1C(=O)N(c2ccc(C(C)=O)cc2)S(=O)(=O)c2ccccc21`, the inhibition is -4.4% (inactive).

For the compound `O=C(Cn1c(=O)c2c3c(sc2n(Cc2ccccc2)c1=O)CCCC3)NCCO`, the inhibition was -0.2% (inactive).

As to `COc1cc(/C=N/Nc2ccc([N+](=O)[O-])cn2)cc(OC)c1O`, the inhibition is -5.7% (inactive).

On to `O=[N+]([O-])CC(c1ccc(F)cc1)c1c[nH]c2ccccc12` (configuration not stated), for which the inhibition was -0.1% (inactive).

With `CCOc1ccccc1NC(=O)c1cc(-c2ccncc2)nc2c(Cl)cccc12`, the inhibition was 34.3% (inactive).

Regarding `CCOC(=O)NN=C1CCC(c2ccccc2)CC1` (configuration not stated), the inhibition is -4.2% (inactive).

Turning to `CC(C)Oc1ccc(C(=O)Nc2ccc(S(=O)(=O)N3CCN(C)CC3)cc2)cc1`, the inhibition was -10.6% (inactive).

Turning to `Cc1cc(=O)oc2cc(OC(C)C(=O)NCCc3ccc(S(N)(=O)=O)cc3)ccc12` (configuration not stated), the inhibition is -4.7% (inactive).

As for `CC1(c2ccc3ccccc3c2)NC(=O)NC1=O` (configuration not stated), the inhibition is -8.8% (inactive).

In the case of `O=C(Cn1nc(-c2ccccc2)ccc1=O)N1CCCCC1`, the inhibition was -1.1% (inactive).

As to `CN1CCN(CCNC(=O)Cn2c(=O)c3cccn3c3ccc(F)cc32)CC1`, the inhibition is -1% (inactive).

For the compound `CC(=O)c1ccc(S(=O)(=O)Nc2ccc(N3CCOCC3)cc2)cc1`, the inhibition is -2% (inactive).

Consider `CC1CCN(Cc2nnnn2CCCC(=O)N(C)C(C)c2ccccn2)CC1` (configuration not stated), for which the inhibition was 7.9% (inactive).

Consider `Cn1nnc2cc(C(=O)Nc3ccccc3F)ccc21`, for which the inhibition is -4.2% (inactive).

For `COc1ccccc1N(CC(O)CN1CCC(C)CC1)S(=O)(=O)c1ccccc1` (configuration not stated), the inhibition is -7.2% (inactive).

Regarding `Cn1c(=O)[nH]c(=O)c2c1nc(N1CCNCC1)n2Cc1ccccc1Cl`, the inhibition is 0.7% (inactive).

As for `Cc1ccc(C)c(N(CC(=O)NC2CCCC2)C(=O)CNC(=O)c2cccs2)c1`, the inhibition was -6.9% (inactive).

Regarding `COc1cc(NC(=O)c2noc(C)c2[N+](=O)[O-])c(OC)cc1Cl`, the inhibition is -2.3% (inactive).

With `CN(CC1CCCN(CCc2ccc(F)cc2)C1)C(=O)CCC(N)=O` (configuration not stated), the inhibition was -4.8% (inactive).

As for `CNC1(C(N)=O)CCNCC1`, the inhibition is -8.1% (inactive).

In the case of `Nc1[nH]n2c(=O)cc(-c3ccccc3)nc2c1N=Nc1ccc2c(c1)OCO2`, the inhibition is 98.8% (active).

For the compound `Cc1ccc2nc(NC(=O)C3CC3C)sc2c1` (configuration not stated), the inhibition was -7.4% (inactive).

`COc1cc(OC)c(NC2=CC(=O)C(=O)c3ccccc32)cc1Cl`: the inhibition was 6.7% (inactive).

As for `COCCN(C(=O)c1ccc(OC2CCN(S(=O)(=O)N(C)C)CC2)cc1)C(C)C`, the inhibition is -6.4% (inactive).

Regarding `COc1cc(CN2CCC(n3nccc3NC(=O)C3CCOC3)CC2)ccc1F` (configuration not stated), the inhibition was -5.3% (inactive).

Regarding `CCOc1cc2[nH]c(=S)n(Cc3ccc(C(=O)NCCCOC)cc3)c(=O)c2cc1OCC`, the inhibition is 11.5% (inactive).

Consider `CCN1CCN(CCCNC(=O)CN2C(=O)c3cccnc3Oc3ccc(Cl)cc32)CC1`, for which the inhibition is 14% (inactive).

`CC(C)CCN1CCC(n2nccc2NC(=O)C2CCOC2)CC1` (configuration not stated): the inhibition was -5.2% (inactive).

Consider `O=c1oc(-c2ccccc2Cl)nc2ccsc12`, for which the inhibition is 5.6% (inactive).

Take `COc1ccc(C(CC(=O)Nc2ccccn2)N2Cc3ccccc3C2=O)cc1` (configuration not stated): the inhibition is 2.3% (inactive).

As for `Cc1ccc(NC(=O)C2CCN(S(=O)(=O)c3ccc4c(c3)NC(=O)CO4)CC2)cc1`, the inhibition was -0.8% (inactive).

With `O=c1[nH]c2ccccc2nc1/C=C/c1ccc(Cl)cc1`, the inhibition was 14.9% (inactive).

As for `CCOc1cc(/C=C(/C#N)C(=O)Nc2ccc(OC)cc2)ccc1OCc1ccc(C(=O)O)cc1`, the inhibition was 90.9% (active).

On to `Cc1ccc(NC(=O)CN2C(=O)S/C(=C\c3ccc(-c4cccc(C(=O)O)c4C)o3)C2=O)cc1C`, for which the inhibition was 84.7% (active).

In the case of `COc1ccc(NC2CCCN(C(=O)CCN3CCOCC3)C2)cc1` (configuration not stated), the inhibition was 2.8% (inactive).

Consider `COc1cc(/C=N/NC(=O)c2ccc3c(c2)OCO3)ccc1O`, for which the inhibition is -2% (inactive).

Turning to `COc1ccc(NC(=O)CN(C)S(=O)(=O)c2ccc3[nH]c(=O)oc3c2)cc1`, the inhibition was 12.6% (inactive).

As for `O=C1CCCN1CCCNC(=S)Nc1ccc(F)c(Cl)c1`, the inhibition was 58.6% (active).

With `CC(Cc1ccccc1)N1C(=O)c2ccccc2C1=O` (configuration not stated), the inhibition is -2.4% (inactive).

Consider `O=C(Nc1ccc(N2CCCCC2)cc1)c1ccc([N+](=O)[O-])o1`, for which the inhibition is 14.3% (inactive).

In the case of `COC(=O)C1=NN(C(=O)c2ccccc2)C(O)(c2ccc([N+](=O)[O-])cc2)C1` (configuration not stated), the inhibition was -7.4% (inactive).

In the case of `CCN1CCN(C(CNS(=O)(=O)c2ccc(OC)c(C)c2)c2cccnc2)CC1` (configuration not stated), the inhibition is -7.5% (inactive).

With `O=C(N/N=C/c1ccncc1)c1cccc(S(=O)(=O)Nc2ccc(Cl)cc2)c1`, the inhibition was 98.9% (active).

For `CCc1nnc(NC(=O)CCNC(=O)c2ccco2)s1`, the inhibition was -5.4% (inactive).

For the compound `Cn1c(=O)c2c(ncn2CCOc2ccc(F)cc2)n(C)c1=O`, the inhibition was -6.4% (inactive).

As to `O=C(O)CSc1cc(NS(=O)(=O)c2cccc([N+](=O)[O-])c2)c2ccccc2c1O`, the inhibition is 1.4% (inactive).

Take `COc1ccc(C(=O)N(C)CCCC2CCCC2)cc1OC1CCN(C(C)C)CC1`: the inhibition is -11.7% (inactive).

As to `CCOC(=O)C1=C(N)Oc2ccc3ccccc3c2C1c1cccc(O)c1` (configuration not stated), the inhibition was -5.7% (inactive).

As to `CCCc1c(C(=O)N/N=C(\C)CCc2ccccc2)nnn1-c1nonc1N`, the inhibition is 1.7% (inactive).

With `Nc1nc(-c2cc(O)ccc2[N+](=O)[O-])cc(-c2ccccc2)c1[N+](=O)[O-]`, the inhibition was 80.5% (active).

On to `COc1cccc(CNC(=O)C2CCN(c3nn4c(=O)cc(C)nc4s3)CC2)c1`, for which the inhibition was -8.6% (inactive).

As for `COc1ccccc1CN1CC(C(=O)NCc2ccc(C)c(F)c2)CCC1=O` (configuration not stated), the inhibition is -6.8% (inactive).

In the case of `Cc1ccccc1C(=O)NC[C@@H]1CCCN2CCCC[C@H]12`, the inhibition is -3.5% (inactive).

`Cc1cccc(-n2c(N)c(C(=O)N3CCN(C)CC3)sc2=S)c1`: the inhibition is 36.6% (inactive).

Take `O=C(N/N=C1/C(=O)c2cccc3cccc1c23)c1ccc(Cl)cc1`: the inhibition is 98.9% (active).

For `Cc1ccc2cc(CN(CC3CCCO3)C(=O)c3cccs3)c(=O)[nH]c2c1` (configuration not stated), the inhibition is -11.2% (inactive).

In the case of `CCn1c(=O)n(CC)c2cc(N3CCCC3)c(NC(=O)c3cccc(OC)c3)cc21`, the inhibition was 0.2% (inactive).

As for `CN(C)c1ccc(N2C(=NC(=O)C3CCCO3)SC3CS(=O)(=O)CC32)cc1` (configuration not stated), the inhibition is 10.7% (inactive).

Turning to `CCOc1ccc(CNC(=O)c2cccc(NC(=O)C3=C(C)OCCS3)c2)cc1`, the inhibition is 5.4% (inactive).

Take `COc1cc(Cl)ccc1OCc1cc(C(=O)NCC(C)c2ccccc2)no1` (configuration not stated): the inhibition was 11.7% (inactive).

For `Cc1c(C(=O)N2CCCCC2)c(S(=O)(=O)N2CCN(c3ccc(F)cc3)CC2)c(C)n1C`, the inhibition was -7% (inactive).

As to `CN(CCCNC(=O)c1ccccc1F)CCCNC(=O)c1ccccc1F`, the inhibition was 15.1% (inactive).

For the compound `CCOC(=O)C1=C(N)Oc2ccc3ccccc3c2C1c1ccc(O)c(OC)c1` (configuration not stated), the inhibition was -1.4% (inactive).

Take `CC1CCCN(CCCNC(=O)C2CCN(S(=O)(=O)N3CCC4(CC3)OCCO4)CC2)C1` (configuration not stated): the inhibition is 2.1% (inactive).

Turning to `COc1ccc(/C=C2\SC(=S)N(CCC(=O)Nc3cccc(C(=O)O)c3)C2=O)cc1`, the inhibition was 86.4% (active).

Turning to `CCN(CC)CCCN(Cc1cc2cc3c(cc2[nH]c1=O)OCO3)C(=S)NCCCN(C)C`, the inhibition was -12.7% (inactive).

Regarding `COc1cccc2[nH]c3c(=O)[nH]cnc3c12`, the inhibition is -1.7% (inactive).

Usually inhibition stands for the drop in the measured response relative to a control, in per cent.
